# Source: PubChem BioAssay (Tox21)
# Unmarked numbers belong to inactive results. Inconclusive results are not listed. Where a call stands in place of a potency, no number is given. Calls of active or inactive are those of the source. Unless noted, the call rests on the fitted dose curve.
# Assays:
# [1] = Nuclear factor erythroid 2-related factor 2/antioxidant responsive element (Nrf2/ARE) small molecule agonists: qHTS cell viability counter screen in human keratinocytes (AID 1919968; active means well fitted curve in the direction sought with a large enough effect in the repeat runs; an effect the other way counts as inactive or inconclusive; further: nearly all actives have a fitted effect of over 55% in size)
# How it was run: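 After a 5 h attachment period, ARE-reporter keratinocytes were dosed with compounds in DMSO and then cultured 23 h at 37 C. Cell viability came from CellTiter-Fluor signal read after a further 1 h.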
# [2] = Nuclear factor erythroid 2-related factor 2/antioxidant responsive element (Nrf2/ARE) small molecule agonists: luciferase reporter gene qHTS assay in human keratinocytes (AID 1919969); further: nearly all actives have a fitted effect of over 35% in size; further: potency means the concentration at half of the fitted maximal effect
# [3] = target: Gonadotropin-releasing hormone receptor (Homo sapiens) (UniProt P30968); experiment: Human gonadotropin-releasing hormone receptor (GnRHR) small molecule agonists, calcium flux assay in GnRHR-HEK293 cells (AID 1920063); further: nearly all actives have a fitted effect of over 35% in size
# How it was run: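 We seeded human GnRHR-expressing HEK293 cells for 18 hours, loaded them with calcium dye for an hour at 37 C, added test compounds, and recorded fluorescence intensity kinetically for three minutes.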
# [4] = target: KiSS-1 receptor (Homo sapiens) (UniProt Q969F8); experiment: Human kisspeptin (KISS1R) small molecule agonists, calcium flux assay in KISS1R-HEK293 cells (AID 1920064; active means well fitted curve in the direction sought with a large enough effect in the repeat runs; an effect the other way counts as inactive or inconclusive)
# How it was run: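 Kinetic calcium assay, 1 s sampling over 3 min at Ex/Em 480/540, in HEK293 cells engineered with human KISS1R; compounds delivered in DMSO after 1 h dye loading.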
# [5] = G protein-coupled receptor (GPCR) small molecule agonists, calcium flux assay: HEK293 wild type cell line counter screen (AID 1920065)
# How it was run: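 Calcium-sensitive dye, loaded 1 h at 37 C into cells cultured 18 h, reports compound-evoked calcium release as fluorescence (Ex/Em 480/540), measured over 3 min. Agonist mode; 15-point titrations, triplicate.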
# [6] = p53 small molecule agonists, cell-based qHTS assay with human liver microsomes (AID 1963577);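 further: p53 response element beta-lactamase reporter cells with liver microsomes plus NADPH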
# How it was run: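 With metabolic activation: human liver microsomes (0.5 mg/mL final) plus NADPH (0.5 mg/mL final) added alongside compounds to p53RE-bla cells; 16 h 37 C exposure; beta-lactamase read by LiveBLAzer fluorescence.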
# [7] = p53 small molecule agonists, cell-based qHTS assay with rat liver microsomes (AID 1963578)
# How it was run: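 Metabolic activation by rat liver microsomes and NADPH, each 0.5 mg/mL final, added right after compounds to p53RE-bla reporter cells (4,000/well, plated 5 h earlier). 16 h at 37 C, then LiveBLAzer substrate for 2 h at room temperature in the dark; fluorescence read-out.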
# [8] = p53 small molecule agonists, cell-based qHTS assay with human liver microsomes: qHTS cell viability counter screen (AID 1963579); further: nearly all actives have a fitted effect of over 45% in size
# How it was run: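 Metabolic activation used human liver microsomes and NADPH, both 0.5 mg/mL final, over 16 hours at 37 C on p53RE-bla cells (4,000/well). Cytotoxicity measured by CellTiter-Glo luminescence, 30 min at room temperature.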
# [9] = p53 small molecule agonists, cell-based qHTS assay with rat liver microsomes: qHTS cell viability counter screen (AID 1963580); further: nearly all actives have a fitted effect of over 45% in size
# How it was run: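 p53RE-bla HCT-116 cells (4,000/well) rested 5 h at 37 C, then given Tox21 compounds in DMSO with rat liver microsomes (0.5 mg/mL final) plus NADPH (0.5 mg/mL final) for 16 h at 37 C. Viability read by CellTiter-Glo luminescence after 30 min at room temperature.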
# [10] = p53 small molecule agonists, cell-based qHTS assay: qHTS cell viability counter screen (AID 1963581); further: nearly all actives have a fitted effect of over 45% in size
# How it was run: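 Following 5 h attachment, HCT-116 p53RE-bla cells took up compound for 16 h at 37 C; the reporter was read with B/G FRET substrate (2 h RT), and viability then via CellTiter-Glo ATP luminescence.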
# [11] = p53 small molecule agonists, cell-based qHTS assay (AID 1963582; active means well fitted activation curve with a large enough effect in the signal ratio in the repeat runs, not every such curve was filed as active; the % refers to the signal ratio)
# How it was run: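 In this cell-based concentration-response screen, a p53 response element drives beta-lactamase; cells received DMSO-borne compounds after 5 h culture and were incubated a further 16 h before FRET substrate development.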
# [12] = target: 5-hydroxytryptamine receptor 2A (Homo sapiens) (UniProt P28223); experiment: 5-hydroxytryptamine receptor 2A (HTR2A) small molecule agonists, cell-based qHTS assay (AID 1963587); further: nearly all actives have a fitted effect of over 30% in size
# How it was run: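 HTR2A-CHO cells, plated 18 h at 37 C/5% CO2, dye-loaded 1 h at 37 C; compounds in DMSO added by pin tool (agonist mode). Intracellular calcium flux read as kinetic fluorescence on FDSS over 2 min at 1 s intervals.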
# [13] = target: Muscarinic acetylcholine receptor M1 (Homo sapiens) (UniProt P11229); experiment: Cholinergic receptor muscarinic 1 (CHRM1) small molecule agonists, cell-based qHTS assay (AID 1963589); further: nearly all actives have a fitted effect of over 35% in size
# How it was run: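 Measures agonist-induced intracellular calcium rise. Stable human CHRM1 CHO line, 1 h dye load at 37 C, compounds from DMSO, kinetic fluorescence read.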
# [14] = cAMP Responsive Elements (CRE) small molecule agonists, cell-based qHTS assay (AID 1963590)
# How it was run: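 A CRE-responsive beta-lactamase reporter in HEK 293T cells was used. Treatment ran 3 h at 37 C; detection used LiveBLAzer B/G FRET substrate for 2 h at room temperature.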
# [15] = cAMP Responsive Elements (CRE) small molecule antagonists, cell-based qHTS assay (AID 1963591; active means well fitted inhibition curve with a large enough effect in the signal ratio in the repeat runs, not every such curve was filed as active; the % refers to the signal ratio)
# How it was run: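 HEK293T cells carrying a CRE-driven beta-lactamase reporter receive compound and NKH477 (0.25 uM final) for 3 h. Fluorescence from LiveBLAzer B/G FRET substrate is read after 2 h at room temperature.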
# [16] = target: Beta-2 adrenergic receptor (Homo sapiens) (UniProt P07550); experiment: Adrenergic beta2 receptor (ADRB2) small molecule antagonists, cell-based qHTS assay (AID 1963592); further: series mostly up to about 92 µM; nearly all actives have a fitted effect of over 50% in size
# How it was run: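 Cells (CHO, stable ADRB2 overexpression) incubated 18-20hr at 37C; compounds added from DMSO; agonist mix (1nM isoproterenol, 100uM IBMX, 25uM Ro-20-1724) added; 0.5hr RT; d2-cAMP and anti-cAMP-cryptate added; 1hr RT; 665/615 nm read.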
# [17] = target: Beta-2 adrenergic receptor (Homo sapiens) (UniProt P07550); experiment: Adrenergic beta2 receptor (ADRB2) small molecule agonists, cell-based qHTS assay (AID 1963593);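 further: CHO cells stably overexpressing human ADRB2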
# How it was run: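 CHO cells stably over-expressing ADRB2 were plated overnight at 37C, then dosed with compounds plus a stimulation mix containing 100uM IBMX and 25uM Ro-20-1724 for 0.5hr at room temperature. cAMP was measured by HTRF competition, 1hr.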
# [18] = target: D(2) dopamine receptor (Homo sapiens) (UniProt P14416); experiment: Dopamine D2 receptor (DRD2) small molecule agonists, cell-based qHTS assay (AID 1963594); further: nearly all actives have a fitted effect of over 35% in size
# How it was run: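 HEK293 cells stably expressing DRD2 were cultured 24 h at 37 C, then given Ro20-1724 (0.1 mM final) and compounds for 10 min at room temperature. NKH477 (200nM) was then added for 30 min. cAMP was read by HTRF.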
# [19] = target: D(2) dopamine receptor (Homo sapiens) (UniProt P14416); experiment: Dopamine D2 receptor (DRD2) small molecule antagonists, cell-based qHTS assay (AID 1963595; active means well fitted inhibition curve with a large enough effect in the signal ratio in the repeat runs, with a control signal flat; the % refers to the signal ratio)
# How it was run: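 Stable D2 receptor HEK293 line, 24 h after seeding. Compound preincubated 10 min, then quinpirole (12 nM) with forskolin analogue NKH477 (200 nM), 30 min, room temperature. Detection by time-resolved FRET of cAMP.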
# [20] = target: Muscarinic acetylcholine receptor M1 (Homo sapiens) (UniProt P11229); experiment: Cholinergic receptor muscarinic 1 (CHRM1) small molecule antagonists, cell-based qHTS assay (AID 1963588); further: nearly all actives have a fitted effect of over 40% in size
# How it was run: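 CHRM1-CHO calcium-flux assay, antagonist mode. Cells were seeded 18 h, dye-loaded 1 h at 37 C and given compound for 5 min at RT, then acetylcholine was added at 50nM. FDSS fluorescence was read 3 min; 15 concentrations, three runs.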
# Muscarinic acetylcholine receptor M1 (Homo sapiens), sequence (P11229 whole entry, looked up): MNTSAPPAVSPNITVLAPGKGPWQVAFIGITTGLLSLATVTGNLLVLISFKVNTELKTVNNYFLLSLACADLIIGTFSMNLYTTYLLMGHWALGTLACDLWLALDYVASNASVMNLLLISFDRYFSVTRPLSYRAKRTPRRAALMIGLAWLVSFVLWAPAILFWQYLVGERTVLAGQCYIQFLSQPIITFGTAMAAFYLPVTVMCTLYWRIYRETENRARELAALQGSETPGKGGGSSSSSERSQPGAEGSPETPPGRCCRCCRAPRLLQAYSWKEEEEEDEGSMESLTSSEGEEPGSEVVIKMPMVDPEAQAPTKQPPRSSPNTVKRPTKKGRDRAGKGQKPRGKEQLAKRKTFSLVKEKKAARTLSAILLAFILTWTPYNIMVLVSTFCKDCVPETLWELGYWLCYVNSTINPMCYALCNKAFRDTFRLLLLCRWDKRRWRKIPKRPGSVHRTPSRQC
# Gonadotropin-releasing hormone receptor (Homo sapiens), sequence (P30968 whole entry, looked up): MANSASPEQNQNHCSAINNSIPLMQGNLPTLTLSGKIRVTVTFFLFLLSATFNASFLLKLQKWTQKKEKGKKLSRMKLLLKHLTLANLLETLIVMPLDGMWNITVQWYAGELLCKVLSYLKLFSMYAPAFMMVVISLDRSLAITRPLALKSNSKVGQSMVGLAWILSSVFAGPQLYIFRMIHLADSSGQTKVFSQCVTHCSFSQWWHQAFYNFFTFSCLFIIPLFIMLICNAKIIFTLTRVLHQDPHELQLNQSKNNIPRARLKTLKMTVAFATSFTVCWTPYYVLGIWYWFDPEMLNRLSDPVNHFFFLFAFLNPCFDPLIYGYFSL
# Beta-2 adrenergic receptor (Homo sapiens), sequence (P07550 whole entry, looked up): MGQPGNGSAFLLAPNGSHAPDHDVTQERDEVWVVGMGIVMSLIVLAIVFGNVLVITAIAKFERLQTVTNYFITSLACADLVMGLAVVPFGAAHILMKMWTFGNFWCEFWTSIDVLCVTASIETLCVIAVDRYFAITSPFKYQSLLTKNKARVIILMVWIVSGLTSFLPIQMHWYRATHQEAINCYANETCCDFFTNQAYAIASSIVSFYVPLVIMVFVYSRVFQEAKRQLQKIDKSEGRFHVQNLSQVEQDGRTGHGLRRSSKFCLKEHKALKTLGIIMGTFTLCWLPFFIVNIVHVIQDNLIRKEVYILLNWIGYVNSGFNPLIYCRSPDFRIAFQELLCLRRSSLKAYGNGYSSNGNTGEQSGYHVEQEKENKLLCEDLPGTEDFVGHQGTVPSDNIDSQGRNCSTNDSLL
# D(2) dopamine receptor (Homo sapiens), sequence (P14416 whole entry, looked up): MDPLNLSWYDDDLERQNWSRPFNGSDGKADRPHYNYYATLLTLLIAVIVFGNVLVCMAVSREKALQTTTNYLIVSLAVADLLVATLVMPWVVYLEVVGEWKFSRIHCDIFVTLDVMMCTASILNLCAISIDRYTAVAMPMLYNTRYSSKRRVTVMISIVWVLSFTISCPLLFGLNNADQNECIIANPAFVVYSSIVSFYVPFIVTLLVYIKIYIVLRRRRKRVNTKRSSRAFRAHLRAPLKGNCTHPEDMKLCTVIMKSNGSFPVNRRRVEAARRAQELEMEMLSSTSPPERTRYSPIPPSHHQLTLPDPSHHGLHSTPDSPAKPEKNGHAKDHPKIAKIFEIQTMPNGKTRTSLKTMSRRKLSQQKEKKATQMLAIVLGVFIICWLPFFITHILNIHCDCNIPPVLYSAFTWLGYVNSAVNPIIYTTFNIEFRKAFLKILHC
# KiSS-1 receptor (Homo sapiens), sequence (Q969F8 whole entry, looked up): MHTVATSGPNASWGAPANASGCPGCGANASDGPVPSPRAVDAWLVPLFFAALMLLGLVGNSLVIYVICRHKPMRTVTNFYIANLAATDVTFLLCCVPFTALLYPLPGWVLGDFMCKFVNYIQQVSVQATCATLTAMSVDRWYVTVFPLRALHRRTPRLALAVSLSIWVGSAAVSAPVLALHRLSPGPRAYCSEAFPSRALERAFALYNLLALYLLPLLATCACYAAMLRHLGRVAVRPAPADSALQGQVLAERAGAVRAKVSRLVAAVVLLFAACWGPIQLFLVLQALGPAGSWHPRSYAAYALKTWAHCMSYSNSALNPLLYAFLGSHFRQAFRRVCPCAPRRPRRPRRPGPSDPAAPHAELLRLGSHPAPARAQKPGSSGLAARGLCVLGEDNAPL
# 5-hydroxytryptamine receptor 2A (Homo sapiens), sequence (P28223 whole entry, looked up): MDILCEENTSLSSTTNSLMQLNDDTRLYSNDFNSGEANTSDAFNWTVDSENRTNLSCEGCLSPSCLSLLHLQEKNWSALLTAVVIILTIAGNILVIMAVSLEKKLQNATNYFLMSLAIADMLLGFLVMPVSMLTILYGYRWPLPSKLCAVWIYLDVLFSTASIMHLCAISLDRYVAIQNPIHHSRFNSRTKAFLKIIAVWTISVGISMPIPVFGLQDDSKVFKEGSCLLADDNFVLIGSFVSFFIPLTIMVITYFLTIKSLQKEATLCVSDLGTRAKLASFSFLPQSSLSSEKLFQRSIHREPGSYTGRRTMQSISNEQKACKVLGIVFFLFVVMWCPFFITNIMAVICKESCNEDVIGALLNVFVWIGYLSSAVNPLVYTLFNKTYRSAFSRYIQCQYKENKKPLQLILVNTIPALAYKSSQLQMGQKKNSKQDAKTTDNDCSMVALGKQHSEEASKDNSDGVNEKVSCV
SMILES,Potency [1],Potency [2],Potency [3],outcome [4],outcome [5],Potency [6],Potency [7],Potency [8],Potency [9],Potency [10],Potency [11],Potency [12],Potency [13],Potency [14],Potency [15],Potency [16],Potency [17],Potency [18],Potency [19],Potency [20]
CCCCCCCCCCCCCCCCCCN(C)C,inactive,inactive,inactive,inactive,inactive,inactive,inactive,inactive,inactive,inactive,inactive,inactive,inactive,inactive,inactive,inactive,inactive,inactive,inactive,
C=CCCCCCCCCC=O,inactive,inactive,inactive,inactive,inactive,inactive,inactive,inactive,inactive,inactive,inactive,inactive,inactive,,,inactive,,inactive,inactive,inactive
O=[N+]([O-])c1cc(Cl)c(Cl)c(Cl)c1Cl,inactive,48.4 µM (active),inactive,inactive,inactive,inactive,inactive,inactive,inactive,inactive,inactive,inactive,,,inactive,inactive,,inactive,inactive,inactive
C/C=C(\C)C(=O)OCC/C=C\CC,inactive,inactive,inactive,inactive,inactive,inactive,inactive,inactive,inactive,inactive,inactive,inactive,inactive,inactive,inactive,inactive,,inactive,inactive,
O=C(CO)[C@@H](O)[C@H](O)[C@H](O)CO,inactive,inactive,inactive,inactive,inactive,inactive,inactive,inactive,inactive,inactive,inactive,inactive,inactive,inactive,inactive,inactive,,,inactive,
O=C(CS)Nc1ccccc1,inactive,29.8 µM (active),inactive,inactive,inactive,inactive,inactive,inactive,inactive,inactive,inactive,inactive,inactive,,,inactive,,inactive,,inactive
Oc1ccccc1C=NCc1ccccc1,inactive,inactive,inactive,inactive,inactive,inactive,inactive,inactive,inactive,inactive,inactive,inactive,inactive,,inactive,,inactive,inactive,inactive,inactive
CCCCOC(=O)CC,inactive,inactive,inactive,inactive,inactive,inactive,inactive,inactive,inactive,inactive,inactive,inactive,inactive,inactive,inactive,inactive,inactive,inactive,inactive,
O=C1c2ccccc2C(=O)c2cc(O)ccc21,inactive,inactive,inactive,inactive,inactive,inactive,inactive,inactive,inactive,inactive,inactive,inactive,inactive,,inactive,inactive,inactive,,inactive,inactive
NS(=O)(=O)c1cc2c(cc1Cl)CN(C1CCCCC1)C2=O,inactive,inactive,inactive,inactive,inactive,inactive,inactive,inactive,inactive,inactive,inactive,inactive,inactive,,,,inactive,inactive,inactive,inactive
